PubChem BioAssay (NCI)
This is part of a sample that, as a whole, favours compounds with a hit. Of some 83,000 tested, about 20% had one in any assay.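 Cells were grown in 96-well plates and exposed to the test compound at a single concentration for 48 hours; results are reported as percent growth, with values below 10 considered active.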 A number with no mark means an inactive call. Activity calls are given as the source filed them.

What was measured:
Assay in all cases: NCI-60 one-dose screen, 48 h (100 = growth as untreated, 0 = no growth, -100 = all killed)
SR leukemia = conditions: 10 µM unless noted
RPMI-8226 leukemia = conditions: 10 µM unless noted
OVCAR-8 ovarian = conditions: 10 µM unless noted
OVCAR-5 ovarian = conditions: 10 µM unless noted
OVCAR-4 ovarian = conditions: 10 µM unless noted
SK-OV-3 ovarian = conditions: 10 µM unless noted
IGROV1 ovarian = conditions: 10 µM unless noted
OVCAR-3 ovarian = conditions: 10 µM unless noted
NCI/ADR-RES ovarian = conditions: 10 µM unless noted
T-47D breast = conditions: 10 µM unless noted
BT-549 breast = conditions: 10 µM unless noted
MDA-MB-435 melanoma = conditions: 10 µM unless noted
SW-620 colon = conditions: 10 µM unless noted
MCF7 breast = conditions: 10 µM unless noted
HCT-116 colon = conditions: 10 µM unless noted
HCC-2998 colon = conditions: 10 µM
KM12 colon = conditions: 10 µM unless noted

Row | Compound | growth (SR leukemia) | growth (RPMI-8226 leukemia) | growth (OVCAR-8 ovarian) | growth (OVCAR-5 ovarian) | growth (OVCAR-4 ovarian) | growth (SK-OV-3 ovarian) | growth (IGROV1 ovarian) | growth (OVCAR-3 ovarian) | growth (NCI/ADR-RES ovarian) | growth (T-47D breast) | growth (BT-549 breast) | growth (MDA-MB-435 melanoma) | growth (SW-620 colon) | growth (MCF7 breast) | growth (HCT-116 colon) | growth (HCC-2998 colon) | growth (KM12 colon)
1 | Cn1cc(-c2[nH]c3cc(NC(=O)[C@H](N)C4CCCCC4)cc4c3c2C=NNC4=O)cn1 | -15.7% (active) | -18.1% (active) | -29.5% (active) | 13% | 20.9% | 6.78% (active) | -27.4% (active) | -13% (active) | 49.7% | -9.81% (active) | -73.7% (active) | -33.9% (active) | -31.8% (active) | -12.1% (active) | -76% (active) | 32.6% | 2.52% (active)
2 | O=C(/C=C/c1ccc2c(c1)OCO2)c1c(O)c2ccccc2oc1=O | 79% | 115% | 93.9% | 102% | 106% | 94.2% | 112% | 104% | 102% | 89% | 95.8% | 104% | 128% | 88.9% | 86.9% | 112% | 93.6%
3 | Cc1cc(Nc2cc(N3CCN(C)CC3)nc(/C=C/c3ccccc3)n2)n[nH]1 | -13.6% (active) | 28.3% | 36.1% | 13.2% | 41% | 3.69% (active) | -30.7% (active) | 43.8% | 15.7% | -24.7% (active) | 8.9% (active) | 6.58% (active) | 0.289% (active) | 0.852% (active) | 0.937% (active) | -61.5% (active) | -16.9% (active)
4 | CN1CCN(c2ccc(C(=O)Nc3n[nH]c4ccc(Cc5cc(F)cc(F)c5)cc34)c(NC3CCOCC3)c2)CC1 | -28.6% (active) | -29.6% (active) | 22.6% | 1.41% (active) | -6.27% (active) | 20.1% | -46.1% (active) | 32.8% | 10.8% | -65.6% (active) | 10.6% | -86.5% (active) | -79.2% (active) | -72% (active) | -95.5% (active) | -81.3% (active) | -72.5% (active)
5 | Cc1ccc(F)c(NC(=O)Nc2ccc(-c3cccc4[nH]nc(N)c34)cc2)c1 | 4.39% (active) | 9.63% (active) | 9.41% (active) | 21.4% | 21.1% | 52.1% | 10.1% | 33.2% | 26% | 1.25% (active) | 29.2% | 16.8% | 14.9% | 2.81% (active) | 6.9% (active) | -6.88% (active) | 2.63% (active)
6 | Cc1cnc(NC(=O)Nc2cc(Br)c(C)cc2OC[C@@H]2CNCCO2)cn1 | -18.5% (active) | 13% | 1.6% (active) | 36.6% | 45.6% | 32% | 30.5% | 22.2% | 7.93% (active) | -46.5% (active) | 23.6% | -36.2% (active) | 20.8% | 2% (active) | 10.4% | 12% | 15%
7 | C[C@@H]1COC(Nc2ccc3ncnc(Nc4ccc(OCc5nccs5)c(Cl)c4)c3c2)=N1 | 17.6% | 18.8% | 10.4% | 59.6% | 25.3% | -3.87% (active) | 0.932% (active) | 31.7% | 9.99% (active) | -17.5% (active) | 1.81% (active) | 50.1% | 76.8% | 45.1% | 30.1% | 46.9% | 18.5%
8 | CNC(=O)c1cc(COc2nnc(Nc3ccc(Cl)cc3)c3ccoc23)ccn1 | 61.3% | 89.9% | 14.3% | 23.5% | -38.4% (active) | -60.8% (active) | 24.7% | 46.6% | 15.2% | 15.2% | 29.8% | 73.2% | 108% | 48.1% | 35.5% | 94.3% | 53.8%
9 | Cc1nc(N)sc1-c1ccnc(Nc2ccc(N3CCOCC3)cc2)n1 | 2.59% (active) | 31.4% | 34.2% | 42.8% | 53.7% | 8.94% (active) | 12.3% | 59.6% | 61.4% | 29.8% | 17.3% | 67.2% | 41.4% | 27.2% | 26.2% | 77.8% | 23.7%
10 | CCN1CCN(Cc2ccc(-c3cc4c(N[C@H](C)c5ccccc5)ncnc4[nH]3)cc2)CC1 | 21.2% | 55.9% | 35.6% | 8.61% (active) | 76.2% | -7.56% (active) | -1.26% (active) | 56.8% | 46.7% | 29% | 79.2% | 37% | 13.1% | 48.6% | 19.7% | 14.3% | 31.2%
11 | COc1cc2ncnc(Nc3ccc(F)c(Cl)c3)c2cc1NC(=O)/C=C/CN1CCCCC1 | -14.5% (active) | -31.2% (active) | -38.2% (active) | -22% (active) | -57.5% (active) | -93.5% (active) | -47.7% (active) | -83.2% (active) | -55% (active) | -63% (active) | -32.4% (active) | -95.3% (active) | -78.4% (active) | -53.7% (active) | -78.5% (active) | -88% (active) | -83.8% (active)
12 | CO[C@H]1C[C@@H]2CC[C@@H](C)[C@@](O)(O2)C(=O)C(=O)N2CCCC[C@H]2C(=O)O[C@H]([C@H](C)C[C@@H]2CC[C@@H](O)[C@H](OC)C2)CC(=O)[C@H](C)/C=C(\C)[C@@H](O)[C@@H](OC)C(=O)[C@H](C)C[C@H](C)\C=C/C=C/C=C/1C | 11.5% | 23.8% | 38.7% | 56.6% | 22.9% | 34.3% | 13.8% | 47.6% | 49% | -5.21% (active) | 20.3% | 36.9% | 51.3% | 7.85% (active) | 39.5% | 58.6% | 42.8%
13 | O=c1sn(-c2cccc3ccccc23)c(=O)n1Cc1ccccc1 | 38.7% | 76.8% | 94.4% | 112% | 107% | 83% | 98.2% | 99.4% | 107% | 91.5% | 110% | 104% | 110% | 103% | 88.1% | 110% | 104%
14 | Cn1c(Nc2ccc(C(F)(F)F)cc2)nc2cc(Oc3ccnc(-c4ncc(C(F)(F)F)[nH]4)c3)ccc21 | 32.1% | 86.7% | 58.1% | 63.2% | 64.7% | 6.69% (active) | 33.1% | 58.8% | 66.3% | 48.5% | 37.5% | 28.8% | 65.5% | 82.3% | 32.9% | 73% | 58.3%
15 | C/C=C/C=N/NC(=S)Nc1ccccc1 | 83.4% | 104% | 96.5% | 82.2% | 94.1% | 94.2% | 93.6% | 117% | 99% | 111% | 96.5% | 109% | 121% | 86% | 97.9% | 104% | 98.6%
16 | Cc1cnc(Nc2ccc(OCCN3CCCC3)cc2)nc1Nc1cccc(S(=O)(=O)NC(C)(C)C)c1 | -11.4% (active) | -33.8% (active) | 3.89% (active) | 7.41% (active) | 26.3% | -86.8% (active) | -11.8% (active) | 28.2% | 30.5% | 12.5% | -0.344% (active) | 13.5% | -21.3% (active) | 0.924% (active) | 1.03% (active) | -25.9% (active) | 5.75% (active)
17 | CC(C)CC(=O)Nc1n[nH]c2c1CN(C(=O)C1CCN(C)CC1)C2(C)C | 2.42% (active) | 3.37% (active) | 15.4% | 8.63% (active) | 33.5% | -1.71% (active) | 15.4% | 18.3% | 96.1% | -3% (active) | 33.7% | 12% | 9.91% (active) | 3.99% (active) | 2.94% (active) | 13.1% | 9.26% (active)
18 | O=C(Nc1nc2cccc(-c3ccc(CN4CCS(=O)(=O)CC4)cc3)n2n1)C1CC1 | 45.4% | 62.5% | 58.1% | 75.3% | 78.4% | 58.4% | 65% | 57.5% | 90.3% | 80.4% | 53.6% | 91.3% | 30.1% | 16.7% | 44.3% | 79.2% | 31.7%
